Compound activity (PubChem)
Pf growth 48h = P. falciparum growth inhibition at 48 hours (one generation) | P. falciparum luciferase growth in erythrocytes, 48 h | Potency, µM (highest dose often 28.7 µM), hits mostly inhibitors | actives 5.9% (n = 310,000) | AID 504832
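Luminescence readout; reporter = integrated firefly luciferase in P. falciparum. RBC culture at 2% hematocrit, 0.1% parasitemia final, 37 C/5% CO2; decreased signal taken as growth inhibition.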
Pf growth 96h = P. falciparum growth inhibition at 96 hours; P. falciparum luciferase reporter growth, 96 h; Potency, µM (titrated, usually from 28.7 µM), usual class: inhibitors; actives 6.9% (n = 320,000)
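96 h incubation, 37 C, 5% CO2, of luciferase-reporter P. falciparum-infected RBCs (2% hematocrit, 0.05% parasitemia final) with test compounds; endpoint luminescence.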
SARS PLP yeast = inhibitors of SARS-CoV papain-like protease in yeast. S. cerevisiae expressing SARS-CoV PLpro, growth rescue. Potency, µM (doses to about 32.9 µM), hits mostly activators. actives 0.19% (n = 330,000). AID 485353; calls by dose curve; further: nearly all actives have a fitted effect of over 55% in size
AMA1 RON2 block = AMA1-RON2 (P. falciparum) interaction inhibition; AID 720542; AlphaScreen AMA1-biotinylated RON2 peptide binding; Potency, µM (doses to about 58.2 µM), usual class: inhibitors; actives 0.2% (n = 360,000); further: nearly all actives have a fitted effect of over 45% in size
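AMA1 (3D7) with his tag at 25 nM final met compounds first, then biotinylated RON2 peptide at 25 nM; detection used donor plus acceptor beads, 10 µg/mL apiece, read by AlphaScreen after 30 min at room temperature.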
Each line names hits and unclear results; the compound was inactive in the other large screens; ! = repeats disagree. Most compounds without a hit are left out; they make up all but 9.4% or so of the library. Unless noted, the call rests on the fitted dose curve; in most records, active means well fitted curve in the direction sought with a large enough effect; inconclusive means small, poorly fitted or top-dose-only effect, or another doubt; inactive means no such curve, though single readings can be large; an effect the other way counts as inactive or inconclusive.

O=C(Cc1ccccc1)Nc1cccnc1	none
CCc1nnc(NC(=O)c2cccnc2)s1	none (no result: Pf growth 48h)
Cc1cc(-c2ccccc2)nc2cc(C(=O)OC(C)C)nn12	Pf growth 96h inconclusive
CCOc1ccccc1Oc1cn[nH]c1-c1ccc(OCC(=O)NN)cc1O	Pf growth 96h 13µM (no result: Pf growth 48h)
COCc1ccc(CN2CCC(C(=O)Nc3cccc(-c4cscn4)c3)CC2)o1	none
COc1ccc(S(=O)(=O)N2CCCN(CC(=O)C(C)(C)C)CC2)cc1	Pf growth 48h inconclusive, Pf growth 96h inconclusive
Cn1c(=O)c(C(=O)CN2CC(=O)Nc3ccccc32)c(N)n(Cc2ccccc2)c1=O	Pf growth 96h 5.2µM
O=C(COC(=O)CCNS(=O)(=O)c1ccccc1F)Nc1nnc(-c2ccccc2)o1	Pf growth 48h inconclusive, Pf growth 96h inconclusive
Cc1cc2ncn(S(=O)(=O)N3CCCCC3)c2cc1C	none (no result: Pf growth 96h)
COc1ccc(-c2cn[nH]c2-c2ccc(OCc3ccc([N+](=O)[O-])cc3)cc2O)cc1	Pf growth 48h 13µM, Pf growth 96h inconclusive
CC(C)(C#CCN1CCCC1)OCCC#N	Pf growth 96h inconclusive
C=C(C)COc1ccc(-c2[nH]ncc2Oc2ccccc2OC)c(O)c1	Pf growth 48h 13µM (no result: SARS PLP yeast)
CCCC(C)NC(=O)c1ccc2[nH]c3c(c2c1)CC(C)CC3 (stereo unspecified)	Pf growth 48h 4.7µM, Pf growth 96h 3.3µM
COC(=O)CNC(=O)COC(=O)C(Cc1ccccc1)NC(=O)c1ccco1 (stereo unspecified)	none (no result: Pf growth 48h)
COc1ccc(-c2n[nH]c(=S)n2-c2ccc(C)cc2)cc1OC	Pf growth 96h inconclusive
Cn1nnnc1SCC(=O)c1cccs1	none
CN1[C@@H](CC(=O)c2ccccc2)CCC[C@H]1C[C@H](O)c1ccccc1	Pf growth 48h 13µM, Pf growth 96h 17µM!
Cn1c(=O)c(C(=O)CN2CCc3ccccc32)c(N)n(Cc2ccccc2)c1=O	Pf growth 48h 12µM, Pf growth 96h 8.3µM
COCCNC(=O)c1ccc(Cn2c(=S)[nH]c3cc4c(cc3c2=O)OCO4)cc1	Pf growth 48h inconclusive
O=C(CN1CCN(c2ccccn2)CC1)Nc1ccccc1Br	Pf growth 48h 5.2µM, Pf growth 96h inconclusive
COc1ccccc1N1CCN(C(=O)C2CCN(S(=O)(=O)c3ccc(Cl)cc3)CC2)CC1	Pf growth 48h inconclusive, Pf growth 96h inconclusive
O=C(Nc1cccc(-c2cccc(Cl)c2)c1)C1CCN(Cc2ccon2)CC1	Pf growth 96h 8.3µM
O=C(CSc1ccc(-c2ccccc2)nn1)c1cccs1	none
Cc1ccc(OCC(=O)NC(C)c2ccccc2)cc1 (stereo unspecified)	none
Clc1ccc(-c2csc(N3CCN(c4ccccc4)CC3)n2)cc1	none (no result: SARS PLP yeast)
CCOc1nc2cnccc2n(CC(=O)Nc2ccccc2C(=O)OC)c1=O	Pf growth 96h inconclusive
CCN(CC)CCCNC(=O)c1cc(Nc2ccc(OC)cc2OC)nc2ccccc12	Pf growth 96h inconclusive
C=C(C)COc1ccc(-c2[nH]ncc2-c2ccccc2OC)c(O)c1	Pf growth 48h 3.3µM
O=C(COC(=O)c1ccc2[nH]c3c(c2c1)CCCC3)Nc1ccc(Cl)cc1Cl	none
NC(=O)c1oc2ccccc2c1NC(=O)c1ccc(F)cc1	none
NC(=O)c1oc2ccccc2c1NC(=O)c1ccc([N+](=O)[O-])o1	Pf growth 48h 9.3µM
O=C(CN1CCN(c2ccccn2)CC1)Nc1ccccc1F	Pf growth 96h inconclusive
Cc1ccccc1NC(=O)CN1C(=S)NC(C)(C)CC1C (stereo unspecified)	Pf growth 96h inconclusive
CSc1ccccc1C(=O)NCCS(=O)(=O)N1CCN(c2ccc(F)cc2)CC1	none
COc1cccc2c1C(=O)c1c(O)c3c(c(O)c1C2=O)C[C@@](O)(C(=O)CO)C[C@@H]3O[C@H]1C[C@H](N)[C@H](OC2CCCCO2)[C@H](C)O1 (stereo partly specified)	Pf growth 48h 3.8µM, Pf growth 96h 4.3µM (no result: SARS PLP yeast, AMA1 RON2 block)
COc1ccc(CC(=O)Nc2cccc(S(=O)(=O)N3CCCCC3)c2)cc1	Pf growth 48h inconclusive, Pf growth 96h inconclusive
Cn1c(=O)c(C(=S)NC(=O)C2CC2)c(N)n(Cc2ccccc2)c1=O	Pf growth 48h 9.3µM (no result: AMA1 RON2 block)
COc1ccc(C(OCC(O)CNC(C)c2ccccc2)c2ccc(OC)cc2)cc1 (stereo unspecified)	Pf growth 48h 10µM, Pf growth 96h inconclusive
CCOC(=O)C1CCCN(C(=O)c2ccc(Cn3c(=S)[nH]c4cc(C(=O)OC)ccc4c3=O)cc2)C1 (stereo unspecified)	Pf growth 48h inconclusive, Pf growth 96h 12µM
COc1ccccc1N1CCN(C(=O)COc2cc(C)cc3oc(=O)cc(C)c23)CC1	Pf growth 96h inconclusive
CN(c1ccccc1)c1nc(N)c([N+](=O)[O-])c(Nc2ccc(F)cc2)n1	none
O=C(O)c1cc(O)c(O)c(O)c1	Pf growth 48h inconclusive, Pf growth 96h 8.5µM (no result: SARS PLP yeast, AMA1 RON2 block)
C/C(=N\NC1=NCCN1)c1ccc(Cl)cc1	Pf growth 48h inconclusive, Pf growth 96h 2.3µM
CCCCC(=O)OCC(=O)C1(O)Cc2c(O)c3c(c(O)c2C(OC2CC(NC(=O)C(F)(F)F)C(O)C(C)O2)C1)C(=O)c1c(OC)cccc1C3=O (stereo unspecified)	none (no result: Pf growth 48h, Pf growth 96h, SARS PLP yeast)
CCOC(=O)c1c(C)[nH]c(C)c1C(=O)CSc1nnnn1-c1ccccc1	Pf growth 96h 12µM (no result: Pf growth 48h)
CCCOC(=O)c1ccc(Oc2cn[nH]c2-c2ccc(OC)cc2O)cc1	Pf growth 48h 10µM, Pf growth 96h inconclusive
Cc1cccc(Cn2nnc3ccccc32)c1O	Pf growth 48h inconclusive, Pf growth 96h inconclusive
CC(C)(C)c1cccc(Cn2nnc3ccccc32)c1O	Pf growth 48h 9.3µM, Pf growth 96h inconclusive
O=C1CN(C(=O)COc2ccc(Br)cc2F)c2ccccc2N1	Pf growth 48h 5.9µM, Pf growth 96h 8.3µM
CC(=O)c1ccc(OCC(O)CNCc2ccc3c(c2)OCO3)cc1 (stereo unspecified)	Pf growth 48h 2.6µM
NS(=O)(=O)c1ccc(O)c(NC(=O)c2ccc([N+](=O)[O-])o2)c1	Pf growth 48h 7.4µM, Pf growth 96h 10µM
COC(=O)CN(n1cnnc1)S(=O)(=O)c1ccccc1	Pf growth 96h 12µM
CCn1c(SCc2ccc(C)cc2)nnc1C1CCN(S(=O)(=O)c2ccc(OC)cc2)CC1	Pf growth 48h 12µM, Pf growth 96h 4.1µM
CCOC(=O)c1[nH]c(CSc2nnnn2-c2ccccc2C)c(C(=O)OCC)c1C	Pf growth 48h 10µM, Pf growth 96h inconclusive
C=C(C)COc1ccc(-c2[nH]ncc2Oc2ccc(OC)cc2)c(O)c1	Pf growth 48h inconclusive, Pf growth 96h inconclusive
CCCCOc1ccc(/C=C/C(=O)OCC(=O)N2CC(=O)Nc3ccccc32)cc1OCC	Pf growth 48h 10µM, Pf growth 96h inconclusive
CCc1ccc(NC(=O)Cn2nc(C)n3cccc3c2=O)cc1	none
CCOc1ccccc1OCCC(=O)N1CCN(S(=O)(=O)c2ccccc2[N+](=O)[O-])CC1	Pf growth 48h 12µM, Pf growth 96h inconclusive
